Laboratory results taken from PubChem BioAssay (NCI).
This is part of a sample that, as a whole, favours compounds with a hit. Of some 83,000 tested, about 20% had one in any assay.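 Assay: single dose, 48 h. Readout: percent growth (0 = no net growth; negative = cell death). Active: <10.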 Unmarked numbers belong to inactive results. Activity calls are given as the source filed them.

Experiments:
Test in all cases: NCI-60 one-dose screen, 48 h (100 = growth as untreated, 0 = no growth, -100 = all killed)
Settings in all cases: 10 µM unless noted
[1] = test system: HCT-15 colon
[2] = test system: HT29 colon
[3] = test system: SNB-75 CNS
[4] = test system: SNB-19 CNS
[5] = test system: U251 CNS
[6] = test system: PC-3 prostate
[7] = test system: SK-MEL-5 melanoma
[8] = test system: UACC-62 melanoma
[9] = test system: LOX IMVI melanoma
[10] = test system: SK-MEL-28 melanoma
[11] = test system: SK-MEL-2 melanoma
[12] = test system: EKVX NSCLC
[13] = test system: SN12C renal
[14] = test system: UO-31 renal
[15] = test system: TK-10 renal
[16] = test system: ACHN renal
[17] = test system: CAKI-1 renal
[18] = test system: A498 renal
[19] = test system: CCRF-CEM leukemia
[20] = test system: MOLT-4 leukemia

| SMILES | growth [1] | growth [2] | growth [3] | growth [4] | growth [5] | growth [6] | growth [7] | growth [8] | growth [9] | growth [10] | growth [11] | growth [12] | growth [13] | growth [14] | growth [15] | growth [16] | growth [17] | growth [18] | growth [19] | growth [20] |
| --- | --- | --- | --- | --- | --- | --- | --- | --- | --- | --- | --- | --- | --- | --- | --- | --- | --- | --- | --- | --- |
| CCc1nc2c(=O)[nH]cnc2o1 | 110% | 108% | 82.5% | 112% | 99% | 99.4% | 103% | 108% | 94.2% | 106% | 113% | 104% | 109% | 75.7% | 108% | 105% | 100% | 102% | 108% | 108% |
| CCCCNc1ccc(C#N)c(OCCN(CC)CC)c1 | 102% | 94.7% | 88.2% | 98.1% | 103% | 93.1% | 93.9% | 103% | 102% | 101% | 105% | 98.7% | 105% | 84.6% | 108% | 101% | 98.6% | 117% | 94.8% | 88.2% |
| COc1cc(CNC(=O)/C=C/C=C/c2ccc3c(c2)OCO3)ccc1OCc1cn(-c2ccc(C)c(C)c2)nn1 | 81.3% | 91.6% | 88.4% | 79.5% | 86.3% | 75.1% | 81.7% | 56.9% | 88.1% | 54.1% | 93.5% | 94.1% | 84.9% | 99.8% | 120% | 81.3% | 54.4% | 80.3% | 95.7% | 96.2% |
| CN(CCOc1ccc(C#N)cc1)CCOc1ccc(C#N)cc1 | 85.8% | 88.7% | 83.4% | 44.5% | 78% | 71.7% | 6.74% (active) | 73.4% | 84.9% | 94.9% | 66.9% | 80.3% | 81.6% | 63% | 94.3% | 83.6% | 99.7% | 12.7% | -84.4% (active) | 94.4% |
| N#Cc1c(-c2cccs2)cc(-c2cccnc2)[nH]c1=O | 102% | 111% | 102% | 98.1% | 96.9% | 101% | 102% | 95.5% | 97.5% | 104% | 113% | 105% | 95.2% | 78% | 109% | 97.2% | 96.1% | 141% | 94.7% | 108% |
| CC(C)=CCC[C@](C)(O)[C@H]1CC[C@]2(C)[C@@H]1CC[C@@H]1[C@@]3(C)Cc4nccnc4C(C)(C)[C@@H]3CC[C@]12C | 70.4% | 42% | 91.6% | 94% | 78.2% | 44.6% | 65.8% | 66.9% | 83.7% | 95.6% | 82.7% | 70.6% | 72.3% | 79.9% | 94.9% | 85% | 70.2% | 91.4% | 68.4% | 66.7% |
| CCOC(=O)c1c(C)c2c(n1C)CSc1cc(C(=O)c3ccccc3)c(=O)[nH]c1-2 | 105% [100 µM] | 108% [100 µM] | 89.5% [100 µM] | 102% [100 µM] | 97.8% [100 µM] | 82.5% [100 µM] | 85.8% [100 µM] | 78.5% [100 µM] | 91.1% [100 µM] | 105% [100 µM] | 122% [100 µM] | 71.8% [100 µM] | 103% [100 µM] | 84.7% [100 µM] | 103% [100 µM] | 84.9% [100 µM] | 66% [100 µM] | 87.7% [100 µM] | 106% [100 µM] | 87.3% [100 µM] |
| O=C(Nc1cccnc1Nc1ccc(F)cc1)c1cn(Cc2cccc(Oc3ccccc3)c2)nn1 | 43.4% | 53.1% | 65.6% | 67.8% | 51.4% | 61.6% | 39.3% | 44.8% | 48.5% | 68.7% | 73.9% | 75.9% | 79.2% | 46.7% | 98.7% | 83.7% | 78% | 60.5% | 63.2% | 32% |
| CCOC(=O)C(=Cc1cccc(Br)c1)C(=O)OCC | 15.1% | 18% | 13.2% | 50.9% | 26.8% | 40.8% | 50.3% | 44.2% | -8.96% (active) | 39.2% | 31.7% | 61.1% | 34.8% | 52.4% | 58.5% | 27.7% | 59.4% | 95.1% | 11.7% | 16.6% |
| Fc1ccc2[nH]cc(-c3nonc3-c3c[nH]c4ccc(Br)cc34)c2c1 | 9.29% (active) | -51.8% (active) | 33.7% | 35.8% | 13.6% | 26.7% | 49.8% | 28% | -53.9% (active) | 61.8% | 27% | 19.3% | 47.3% | 17.3% | 41.5% | 23.3% | 12.4% | 24.9% | 26% | 16.7% |
| C[C@@H]1CCC[C@H]1CC(N)C(=O)O (stereo not given in full) | 90.6% | 116% | 103% | 117% | 114% | 96.8% | 98.5% | 116% | 91.3% | 108% | 132% | 98.4% | 114% | 99% | 130% | 99.5% | -76.8% (active) | 97.9% | 104% | 114% |
| C=C(C)[C@@H]1CC[C@]2(C(=O)O)CC[C@]3(C)[C@H](CC[C@@H]4[C@@]5(C)C[C@@H](Cc6cn(CCO[C@@H]7O[C@H](COC(C)=O)[C@H](OC(C)=O)[C@H](OC(C)=O)[C@H]7OC(C)=O)nn6)[C@H](O)C(C)(C)[C@@H]5CC[C@]43C)[C@@H]12 | 70.1% | 77.9% | 66.5% | 64.5% | 57.4% | 54.9% | 53.5% | 63.7% | 45.2% | 76.5% | 67.2% | 72% | 70.3% | 81.6% | 79.3% | 86% | 73.2% | 70.3% | 69.2% | 50.6% |
| CS(=O)(=O)c1cccc(-c2c(-c3cccc(OS(N)(=O)=O)c3)nc3sccn23)c1 | 104% | 107% | 70.8% | 97.5% | 100% | 106% | 96.6% | 94% | 95.6% | 112% | 117% | 95.3% | 102% | 75.5% | 108% | 99.2% | 81.2% | 100% | 107% | 105% |
| CCOC(=O)C1=C(NC)OCC1=O | 111% | 99.6% | 99.1% | 109% | 96.5% | 85.7% | 93.4% | 103% | 101% | 110% | 116% | 99.3% | 103% | 88.3% | 99.4% | 110% | 100% | 86.1% | 101% | 97.3% |
| CCCCCCCCCCCCCCCCCCOc1ccccc1CC(=O)NCC[N+]1(C)CCCC1 | 93.9% | 8.69% (active) | 45% | 35.2% | 6.79% (active) | 4.91% (active) | 73% | 43.2% | 53.4% | 84.2% | 62.4% | 92% | 29.8% | 85.1% | 25.9% | 95.8% | 74% | 71.5% | 18.8% | 14% |
